From the supplement of paper PMC6555819

Each sequence was assayed on VDR:RXRa (NR concentration 270 nM, RXRa partner concentration 90 nM) (assay: PBM binding z-score (relative to random genomic background probes); higher = stronger binding; sequences stand for … in GC…GCGATTGACAGCGTAGAATGAAGG).
Protocol: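 Protein-binding microarray (Agilent 4x180K custom design, double-stranded 60-nt probes: 5' GC cap, 34-nt variable region, 24-nt constant primer region; full probe sequence given). Purified or IVT nuclear receptor:RXRα heterodimers (3:1 NR:RXRα, mostly 270:90 nM) or homodimers were incubated for 1 h in PBS with 2% milk and no ligand, then detected with Alexa488 antibodies. Fluorescence from o1-orientation probes (~5 replicates averaged) was converted to z-scores against 500 random hg19 background probes. Variable regions are seed direct-repeat (DR0–DR5) sites, all their single-nucleotide variants and half-site ablations.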
CCTATTAGTAGACCATAAGGGCAACCGAAGCTCG was tested, and the PBM binding z-score was 0.553.
Work on TCGAGTAGGTTACCAACGGGGCATTCAGCTTTCT yielded a PBM binding z-score of 0.126.
CCTATTAGTTGACCATATGGGCAACCGAAGCTCG showed a PBM binding z-score of 0.234.
Sequence GCGCCTGGGGCAAAGCAGGTTACCATAAGGTTGG has a PBM binding z-score of -0.092.
ACTAGTTGGTCAGCTGAGGTCACGCACAATTCGG showed a PBM binding z-score of 5.09.
With ACTCGGAGGACAAAGTTCAGAGCTACGCCAGTGA the PBM binding z-score was 1.95.
Work on GCTAGCAGGTCATTTGGGTCACTCAATGACGGGC yielded a PBM binding z-score of 5.92.
ATCTCTAGGTAACAAGTTCACTGAAAGAGAGGAC gave a PBM binding z-score of 3.26.
Work on GCTAGTTGGTCAGTAGAAGGTCACACACCGGTCG yielded a PBM binding z-score of 2.65.
Sequence CGTCAAAGTTCAAGGGAACGTAACAGAAAGCAGC has a PBM binding z-score of 3.12.
Sequence GTACCAAGGTGAATAGGTCGTTGGTGAGTAGGCG has a PBM binding z-score of 0.678.
In the case of CGTCCAAGGTCAAAGGTCCGTGAAGAGATGACGG, the PBM binding z-score is reported as 4.62.
For CTAACTAGGTCAGAACAGGACAGTGAAGGATGAT, the PBM binding z-score was 0.705.
Work on ATATGTAGATTAGCTGGGGTCATTCAGACTAGGC yielded a PBM binding z-score of 4.91.
Work on CCGACTGGGGCAAAGTTTACCATACTCAGTACGA yielded a PBM binding z-score of 0.062.
ATCTCTAGGTAACCAAGTTCACTGAATGCCGAAC gave a PBM binding z-score of 5.34.
TAGCCTAGGTCCTGGGCCAGTATACCACGCGAAC was tested, and the PBM binding z-score was -0.679.
In the case of AATACAGGGTCAGCGTAGGCCAGAGTACGCACAG, the PBM binding z-score is reported as 3.44.
In the case of ACTAGCAGGCCACGGGTCACTCAAGATTAGTCCG, the PBM binding z-score is reported as 1.2.
In the case of ATATGTAGGCTAAGGGTCATTCAGGTTGGTTCGC, the PBM binding z-score is reported as 5.13.
CCTGCTAGGTAAATGGTCAGCTAAAGCAGCTCGC gave a PBM binding z-score of -0.541.
TCTTATAGGTAAATGCTAGGTGAAAGTCCGATCT gave a PBM binding z-score of 0.709.
For ATATATAGGTTACATCCGGGTCATTCAGGCTATG, the PBM binding z-score was 4.58.
TCTAGTTGGTCAAAGGTCACACTCTCGAAATGCG was tested, and the PBM binding z-score was 5.
In the case of GCAGACAGGTGGAACGCAGGTAACTCAGGGTGGC, the PBM binding z-score is reported as -0.675.
Work on ATCTCTAGGTAACCAAGTTTAGTGAATGCCGAAC yielded a PBM binding z-score of 1.55.
CCGACTGGGGCAAGGTTACCATTACGCACAGCCA gave a PBM binding z-score of 0.00135.
Work on GCTTACGGGTCAAGGGTTATAGCATGAATAGAAT yielded a PBM binding z-score of 4.33.
ATCTCTAGGCAAAGATAGTTCAGTGAATGCAAAT was tested, and the PBM binding z-score was -0.11.
Work on CGAACTAGGTCATTGACAGGAAAGTGAATAGTAA yielded a PBM binding z-score of 1.73.
Work on CGAACTAGGTCCAGGACAGTGAATCTCCGCACGC yielded a PBM binding z-score of -0.573.
For CATACAGGGTCAGCTAGGCCAGAGGAGGGACGGC, the PBM binding z-score was 3.53.
For CCTCGTTGGTCAGGAGGTCACACACCGGATATGA, the PBM binding z-score was 3.77.
Work on TCTAGTTGGCCACGGAGGTCACACACGACGGGTA yielded a PBM binding z-score of 3.97.
Work on ACTCGGAGGACAACGGTCAGAGCTACGCCAGTGA yielded a PBM binding z-score of -0.667.
With TAGCCTAGGTCATCCAGGGGCCAGTATAGAAAGC the PBM binding z-score was 3.1.
Work on TCATATAGGAAAAGGTGAAAGTCGAACGATATGA yielded a PBM binding z-score of 0.862.
With CAAACTAGGTCACGGTCAAAGTCGGTTTGTGCCA the PBM binding z-score was 3.33.
TCTGCTAGGCCAACGATGGTCAGCTAATCTGCTA was tested, and the PBM binding z-score was -0.596.
In the case of TCTTCTAGATCAAAGGTTAAGAAAGCCGAAGCCT, the PBM binding z-score is reported as 1.58.
